# Test results as given in PubChem BioAssay (NCATS).
# “And” between values parts separate entries of the source, which are not always exact repeats. Identical values can stand only once. Records with an inconclusive call do not appear. Where a call stands in place of a potency, no number is given. Some compounds were tested as several samples or in several runs, with calls that do not always agree. The source made the active and inactive calls. Unless noted, calls follow the shape of the dose curve; as a rule, active = well fitted curve in the direction sought with a large enough effect; inconclusive = small, poorly fitted or top-dose-only effect, or another doubt; inactive = no such curve, though single readings can be large; an effect the other way counts as inactive or inconclusive.
# Key:
# [1] = qHTS Screen of the MIPE 4.0 Collection Against Ewings Sarcoma (TC32) (AID 1259256); also: nearly all actives have a fitted effect of over 45% in size; also: potency is read from the fitted curve at half-maximal effect
# Summary of the method: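 Log-phase cells in RPMI with 5% FBS attached for 4 h, then received compounds as a titration for 48 h at 37C, 5% CO2. Viability was read by CellTiter-Glo luminescence and normalized to DMSO and no-cell wells.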
# [2] = P-glycoprotein substrates identified in KB-8-5-11 adenocarcinoma cell line, qHTS therapeutic library screen (AID 1346987); also: nearly all actives have a fitted effect of over 65% in size; also: potency is read from the fitted curve at half-maximal effect
# Summary of the method: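 Compounds are pinned in dose-response onto KB-8-5-11 cells (500 cells/well, colchicine-free medium) and left 72 h at 37 degree C. CellTiter-Glo luminescence then yields AC50 values.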
# [3] = NS1 protein of Zika virus - qHTS assay to identify small molecule inhibitors in human HEK 293 cells (AID 1347053); also: nearly all actives have a fitted effect of over 55% in size; also: potency is read from the fitted curve at half-maximal effect
# Summary of the method: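 Read-out is a two-antibody TR-FRET for ZIKV NS1, normalized between uninfected cells and infected cells. Compound added 1 h before MR766 infection at MOI 0.5; human HEK 293 cells incubated 24 h, 37 C.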
# [4] = qHTS for Inhibitors of the Functional Ribonucleoprotein Complex (vRNP) of Lassa (LASV) Arenavirus: LASV Primary Screen - GLuc reporter signal (AID 1347082; calls by dose curve; tested in HEK293 reporter line; also: nearly all actives have a fitted effect of over 60% in size; also: potency is read from the fitted curve at half-maximal effect)
# [5] = qHTS assay to identify small molecule inhibitors of chordoma cells - UCH-1 (AID 1259355); also: nearly all actives have a fitted effect of over 55% in size
# Summary of the method: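 Screening used approved and investigational drugs in 15-point titration against 800 seeded cells per well. A fixed combination of auranofin with camptothecin, doxorubicin, rubitecan and topotecan followed compound addition, and growth was scored by CellTiter-Glo after 48hr.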
# [6] = qHTS assay to identify small molecule inhibitors of chordoma cells - UCH-2 (AID 1259356); also: series mostly up to about 46 µM
# [7] = target: T1, Tyrosine-protein phosphatase non-receptor type substrate 1 (Homo sapiens) + Leukocyte surface antigen CD47 (Homo sapiens) (UniProt P78324+Q08722); assay: CD47-SIRPalpha protein protein interaction - LANCE assay qHTS validation (AID 1347057; active = well fitted curve in the direction sought with a large enough effect in the signal ratio, with a control signal flat, not every such curve was filed as active; the % refers to the signal ratio; also: series mostly up to about 38 µM)
# T1 sequence (P78324 whole entry, looked up, the tested form may be a part): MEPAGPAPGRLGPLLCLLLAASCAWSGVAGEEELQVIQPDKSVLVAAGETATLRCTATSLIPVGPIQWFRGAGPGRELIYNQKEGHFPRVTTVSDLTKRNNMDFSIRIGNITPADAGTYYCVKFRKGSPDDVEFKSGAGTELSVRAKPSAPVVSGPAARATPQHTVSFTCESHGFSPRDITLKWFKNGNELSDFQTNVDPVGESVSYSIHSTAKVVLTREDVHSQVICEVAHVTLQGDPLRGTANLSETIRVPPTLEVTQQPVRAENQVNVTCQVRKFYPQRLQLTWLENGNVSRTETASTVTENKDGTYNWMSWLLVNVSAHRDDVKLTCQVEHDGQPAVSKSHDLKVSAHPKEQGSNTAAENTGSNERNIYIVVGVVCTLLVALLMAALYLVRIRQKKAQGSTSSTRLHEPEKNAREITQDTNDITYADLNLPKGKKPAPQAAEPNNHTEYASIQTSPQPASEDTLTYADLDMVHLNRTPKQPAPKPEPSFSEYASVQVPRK
# T1 sequence (Q08722 whole entry, looked up, the tested form may be a part): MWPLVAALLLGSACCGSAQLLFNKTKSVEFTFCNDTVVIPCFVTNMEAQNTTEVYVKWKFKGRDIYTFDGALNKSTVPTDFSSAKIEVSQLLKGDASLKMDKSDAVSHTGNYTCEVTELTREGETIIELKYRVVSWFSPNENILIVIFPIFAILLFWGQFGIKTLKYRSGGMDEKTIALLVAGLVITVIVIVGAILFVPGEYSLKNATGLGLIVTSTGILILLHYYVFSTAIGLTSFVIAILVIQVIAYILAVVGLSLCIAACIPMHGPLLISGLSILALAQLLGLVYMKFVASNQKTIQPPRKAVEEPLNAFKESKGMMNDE
# Summary of the method: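 Inhibition of soluble CD47/SIRPalpha ectodomain association by titrated compounds, measured as 665/615 nm time-resolved FRET ratio after sequential 30 min room-temperature incubations.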
# [8] = target: T1, Tyrosine-protein phosphatase non-receptor type substrate 1 (Homo sapiens) + Leukocyte surface antigen CD47 (Homo sapiens); assay: CD47-SIRPalpha protein protein interaction - Alpha assay qHTS validation (AID 1347059);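 also: bead proximity luminescence from CD47 binding SIRPalpha after compound preincubation with SIRPalpha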
# Summary of the method: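 SIRPalpha-biotin 25 nM + cpd, 30 min RT, dark; add CD47-His 12.5 nM, 30 min; add Ni-NTA/SAV beads 10 ug/mL, 30 min; AlphaScreen. Buffer PBS pH 7.4 + 0.05% IGEPAL CA-630. Non-biotinylated SIRPalpha as control inhibitor.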
# [9] = Natriuretic polypeptide receptor (hNpr1) antagonism - Pilot counterscreen GloSensor control cell line (AID 1347045; calls by dose curve; also: potency is read from the fitted curve at half-maximal effect)
# Summary of the method: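 Control counterscreen: luciferase cGMP-biosensor HEK293 cells (no Npr1) received compound for 30 min at room temperature after GloSensor substrate loading. Luminescence was measured before and 20 min after soluble guanylyl cyclase activation by 50 uM nitroprusside.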
# [10] = target: Atrial natriuretic peptide receptor 1 (Homo sapiens) (UniProt P16066); assay: Natriuretic polypeptide receptor (hNpr1) antagonism - Pilot screen (AID 1347049; calls by dose curve;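 also: agonist-evoked cGMP luminescence read 20 min after hNppA addition; potency is read from the fitted curve at half-maximal effect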)
# Atrial natriuretic peptide receptor 1 (Homo sapiens), sequence (P16066 whole entry, looked up): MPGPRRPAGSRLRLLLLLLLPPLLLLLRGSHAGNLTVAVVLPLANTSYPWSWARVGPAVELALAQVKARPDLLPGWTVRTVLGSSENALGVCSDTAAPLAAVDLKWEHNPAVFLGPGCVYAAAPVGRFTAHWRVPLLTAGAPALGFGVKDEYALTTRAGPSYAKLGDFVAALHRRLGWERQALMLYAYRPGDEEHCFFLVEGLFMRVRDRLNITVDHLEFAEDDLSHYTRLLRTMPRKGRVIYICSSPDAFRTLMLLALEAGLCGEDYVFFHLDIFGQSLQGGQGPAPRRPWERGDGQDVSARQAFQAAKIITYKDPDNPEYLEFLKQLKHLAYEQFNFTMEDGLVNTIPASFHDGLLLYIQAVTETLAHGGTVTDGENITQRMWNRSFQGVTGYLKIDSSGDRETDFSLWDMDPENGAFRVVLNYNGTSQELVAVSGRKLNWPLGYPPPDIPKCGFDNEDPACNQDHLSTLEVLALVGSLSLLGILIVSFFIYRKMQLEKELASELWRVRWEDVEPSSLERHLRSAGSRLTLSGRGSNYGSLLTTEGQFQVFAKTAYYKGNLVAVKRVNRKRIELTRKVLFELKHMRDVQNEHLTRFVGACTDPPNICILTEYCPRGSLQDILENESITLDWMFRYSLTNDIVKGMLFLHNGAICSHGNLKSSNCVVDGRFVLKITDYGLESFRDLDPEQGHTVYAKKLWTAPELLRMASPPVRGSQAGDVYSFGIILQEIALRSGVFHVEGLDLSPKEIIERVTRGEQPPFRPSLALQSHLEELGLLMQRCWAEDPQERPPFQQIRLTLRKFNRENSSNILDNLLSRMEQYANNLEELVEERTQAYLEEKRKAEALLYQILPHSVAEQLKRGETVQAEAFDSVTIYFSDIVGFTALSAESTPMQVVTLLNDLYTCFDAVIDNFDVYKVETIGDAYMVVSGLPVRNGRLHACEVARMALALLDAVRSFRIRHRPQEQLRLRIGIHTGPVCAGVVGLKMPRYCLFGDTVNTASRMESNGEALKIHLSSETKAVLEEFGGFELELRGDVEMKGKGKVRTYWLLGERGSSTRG
# Summary of the method: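 cGMP-sensor HEK293/hNpr1 cells, 1500/well, plated overnight at 37C. 2% GloSensor reagent, 2 h RT. Compound (23 nL pin transfer) 30 min RT, baseline luminescence pre-read. 0.1 nM hNppA, 20 min RT, post-read.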
# [11] = target: Atrial natriuretic peptide receptor 2 (Homo sapiens) (UniProt P20594); assay: Natriuretic polypeptide receptor (hNpr2) antagonism - Pilot subtype selectivity assay (AID 1347050; calls by dose curve; also: potency is read from the fitted curve at half-maximal effect)
# Atrial natriuretic peptide receptor 2 (Homo sapiens), sequence (P20594 whole entry, looked up): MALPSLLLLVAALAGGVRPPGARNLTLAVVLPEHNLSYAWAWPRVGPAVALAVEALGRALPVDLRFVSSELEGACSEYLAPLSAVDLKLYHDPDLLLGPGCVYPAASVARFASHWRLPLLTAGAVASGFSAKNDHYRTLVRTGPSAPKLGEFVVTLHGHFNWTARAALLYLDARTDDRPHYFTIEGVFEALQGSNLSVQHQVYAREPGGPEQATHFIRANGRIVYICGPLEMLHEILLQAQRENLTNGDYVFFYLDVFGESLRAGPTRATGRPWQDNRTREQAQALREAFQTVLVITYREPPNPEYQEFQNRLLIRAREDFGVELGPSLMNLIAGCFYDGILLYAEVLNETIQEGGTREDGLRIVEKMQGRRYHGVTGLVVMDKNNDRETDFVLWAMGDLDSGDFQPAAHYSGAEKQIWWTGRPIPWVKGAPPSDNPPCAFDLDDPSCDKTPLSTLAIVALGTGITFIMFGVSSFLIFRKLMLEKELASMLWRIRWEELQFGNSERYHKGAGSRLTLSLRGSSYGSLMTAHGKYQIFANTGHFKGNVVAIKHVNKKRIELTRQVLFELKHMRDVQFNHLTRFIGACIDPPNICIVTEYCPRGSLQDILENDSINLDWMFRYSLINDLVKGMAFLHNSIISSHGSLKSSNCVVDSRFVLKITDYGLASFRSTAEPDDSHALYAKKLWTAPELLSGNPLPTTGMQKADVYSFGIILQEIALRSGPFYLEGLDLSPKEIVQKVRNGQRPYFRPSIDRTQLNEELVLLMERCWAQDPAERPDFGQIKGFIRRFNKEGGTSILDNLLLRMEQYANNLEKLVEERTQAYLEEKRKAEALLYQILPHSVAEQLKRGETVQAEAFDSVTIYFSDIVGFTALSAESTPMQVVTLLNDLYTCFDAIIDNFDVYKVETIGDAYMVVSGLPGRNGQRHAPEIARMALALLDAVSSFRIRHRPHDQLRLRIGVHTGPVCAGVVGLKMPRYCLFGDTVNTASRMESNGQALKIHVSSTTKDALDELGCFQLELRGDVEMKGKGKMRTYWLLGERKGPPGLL
# Summary of the method: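 Luminescence from a genetically encoded cGMP luciferase biosensor in hNpr2-expressing HEK293 cells is read before and 20 min after adding 1 nM hNppC. Test compounds, in interplate 1:5 titrations, are added 30-50 min ahead of the agonist.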
# [12] = target: Parathyroid hormone/parathyroid hormone-related peptide receptor (Homo sapiens) (UniProt Q03431); assay: qHTS for PTHR1 Agonists: Optimization Screen against the NCGC LOPAC library (AID 1347079);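 also: GloSensor cAMP luminescence in HEK-293 GP2 cells expressing human PTHR1 with IBMX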
# Parathyroid hormone/parathyroid hormone-related peptide receptor (Homo sapiens), sequence (Q03431 whole entry, looked up): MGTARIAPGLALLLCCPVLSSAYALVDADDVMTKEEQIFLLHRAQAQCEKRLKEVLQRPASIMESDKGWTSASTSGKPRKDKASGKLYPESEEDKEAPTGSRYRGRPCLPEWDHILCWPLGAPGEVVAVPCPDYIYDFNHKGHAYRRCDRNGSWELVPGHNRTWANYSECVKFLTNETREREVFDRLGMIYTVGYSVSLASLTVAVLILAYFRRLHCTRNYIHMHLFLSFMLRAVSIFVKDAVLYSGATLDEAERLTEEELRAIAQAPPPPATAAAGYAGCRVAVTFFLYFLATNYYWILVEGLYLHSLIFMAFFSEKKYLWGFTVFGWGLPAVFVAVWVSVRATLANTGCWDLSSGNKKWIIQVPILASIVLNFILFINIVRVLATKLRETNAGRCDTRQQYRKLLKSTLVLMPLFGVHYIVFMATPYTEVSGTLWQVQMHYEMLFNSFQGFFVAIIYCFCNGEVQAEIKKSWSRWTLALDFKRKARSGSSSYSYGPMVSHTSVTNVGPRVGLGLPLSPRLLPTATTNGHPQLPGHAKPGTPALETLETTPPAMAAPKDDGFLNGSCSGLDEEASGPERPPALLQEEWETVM
# Summary of the method: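 HEK-293 GP2 cells, PTHR1 + GloSensor cAMP; 3000 cells/well, o/n. Luciferin + IBMX 0.5mM each (stock), 1 hr 37C. Cpd titration, 1 hr 37C. Lum after 15 min RT. Ctrl M-PTH(1-15) top 10uM.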
smiles,measurement,setting,value
C[C@@H]1CC[C@@]2(OC1)O[C@H]1C[C@H]3[C@@H]4CC=C5C[C@@H](O[C@@H]6O[C@H](CO)[C@@H](O[C@@H]7O[C@@H](C)[C@H](O)[C@@H](O)[C@@H]7O)[C@H](O)[C@@H]6O[C@@H]6O[C@@H](C)[C@H](O)[C@@H](O)[C@@H]6O)CC[C@]5(C)[C@@H]4CC[C@]3(C)[C@@H]1[C@H]2C,Potency,[1],3.72 µM (active)
same,Potency,[2],18700 nM (active)
same,Potency,[3],3.72 µM (active)
same,Potency,[4],inactive
CC(=O)OCC1=C(C(=O)O)N2C(=O)[C@@H](N)[C@@H]2SC1,Potency,[1],inactive
same,Potency,[2],inactive
same,Potency,[3],inactive
same,Potency,[4],inactive
Cc1[nH]nc2ccc(-c3cncc(OC[C@@H](N)Cc4c[nH]c5ccccc45)c3)cc12,Potency,[1],4.69 µM (active)
same,Potency,[2],526 nM (active) and 5.17 µM (active)
same,Potency,[3],5.9 µM (active)
same,Potency,[4],0.485 µM (active)
CC(=CCCC1=CCC(C2=CC(=O)OC2O)OC1O)CCC1=C(C)CCCC1(C)C (stereo not drawn),Potency,[1],20.9 µM (active)
same,Potency,[2],inactive
same,Potency,[4],inactive
O=C(N[C@@H](COc1ccc2[nH]c(=O)[nH]c2c1)c1ccccc1)c1cccn(Cc2ccc(F)c(F)c2)c1=O,Potency,[1],18.7 µM (active)
same,Potency,[2],inactive
same,Potency,[4],inactive
CC(C)N[C@@H]1CCn2c(=O)[nH]c3cccc(c32)[C@@H]1O,Potency,[1],8.33 µM (active)
same,Potency,[2],inactive
same,Potency,[3],inactive
same,Potency,[4],8.63 µM (active)
Clc1ccccc1C(c1ccccc1)(c1ccccc1)n1cccn1,Potency,[1],0.935 µM (active)
same,Potency,[2],inactive
same,Potency,[4],inactive
C#CC1(O)CCC2C3CCC4=CC(=O)CCC4(C)C3CCC21C (stereo not drawn),Potency,[1],inactive
same,Potency,[2],inactive
same,Potency,[3],inactive
same,Potency,[4],inactive
COc1ccc2c(c1)[C@]13CCCCC1C(C2)N(C)CC3 (stereo partly drawn),Potency,[1],inactive
same,Potency,[2],inactive
same,Potency,[3],inactive
same,Potency,[4],inactive
C[C@]12CC[C@H]3[C@@H](CCC4=CC(=O)CC[C@@]43C)[C@H]1CC[C@H]2O,Potency,[1],inactive
same,Potency,[2],11800 nM (active)
same,Potency,[4],inactive
C[C@]12COC(=O)C[C@@H]1CC[C@@H]1[C@H]2CC[C@@]2(C)[C@H]1CC[C@]2(C)O,Potency,[1],inactive
same,Potency,[2],inactive
same,Potency,[3],inactive
same,Potency,[4],inactive
C[C@]12CC[C@H]3[C@@H](CCC4=CC(=O)CC[C@@]43C)[C@H]1CC[C@H]2OC(=O)CCC1CCCC1,Potency,[1],inactive
same,Potency,[2],inactive
same,Potency,[3],inactive
same,Potency,[4],inactive
COc1ccc(N(C(=O)Oc2c(C)cccc2C)c2ccnc(Nc3ccc(N4CCN(C)CC4)cc3)n2)c(OC)c1,Potency,[1],2.64 µM (active)
same,Potency,[2],inactive and 20.6 µM (active)
same,Potency,[3],inactive
same,Potency,[4],inactive
CSCC[C@@H](NC(=O)[C@@H](Cc1ccccc1)NC(=O)CNC(=O)CNC(=O)[C@@H](N)Cc1ccc(O)cc1)C(=O)O,Potency,[1],inactive
same,Potency,[2],inactive
same,Potency,[3],inactive
same,Potency,[4],inactive
COCC1(CO)C(=O)C2CCN1CC2 (stereo not drawn),Potency,[1],2.35 µM (active)
same,Potency,[2],inactive
same,Potency,[3],inactive
same,Potency,[4],inactive
CC(C)[C@]12O[C@@H]1[C@@H]1O[C@]13[C@]1(O[C@H]1C[C@@H]1C4=C(CC[C@@]13C)C(=O)OC4)[C@H]2O,Potency,[1],inactive
same,Potency,[2],1 nM (active)
same,Potency,[4],inactive
N#C[C@H](O[C@@H]1O[C@H](CO[C@@H]2O[C@H](CO)[C@H](O)[C@H](O)[C@H]2O)[C@H](O)[C@H](O)[C@H]1O)c1ccccc1,Potency,[1],26.4 µM (active)
same,Potency,[2],20900 nM (active)
same,Potency,[4],17.2 µM (active)
C1=C2CCCN[C@H]2[C@@H]2C[C@H]1[C@@H]1CCCCN1C2,Potency,[1],inactive
same,Potency,[2],inactive
same,Potency,[3],inactive
same,Potency,[4],inactive
COc1cc2cc(c1Cl)N(C)C(=O)C[C@H](OC(=O)C(C)C)[C@]1(C)O[C@H]1[C@H](C)[C@@H]1C[C@@](O)(NC(=O)O1)[C@H](OC)C=CC=C(C)C2,Potency,[1],inactive
same,Potency,[2],1 nM (active)
same,Potency,[3],inactive
same,Potency,[4],inactive
CC(=Cc1csc(C)n1)[C@@H]1C[C@H]2O[C@@H]2CCC[C@H](C)[C@@H](O)[C@@H](C)C(=O)C(C)(C)[C@@H](O)CC(=O)O1,Potency,[1],inactive
same,Potency,[2],1 nM (active)
same,Potency,[3],inactive
same,Potency,[4],inactive
COc1ccc(CC2NCCc3cc(OC)c(OC)cc32)cc1OC (stereo not drawn),Potency,[1],inactive
same,Potency,[2],inactive
same,Potency,[3],inactive
same,Potency,[4],inactive
CC(=Cc1csc(C)n1)[C@@H]1C[C@H]2O[C@]2(C)CCC[C@H](C)[C@@H](O)[C@@H](C)C(=O)C(C)(C)[C@@H](O)CC(=O)O1,Potency,[1],inactive
same,Potency,[2],1 nM (active)
same,Potency,[4],inactive
CCOC(=O)c1cncn1[C@H](C)c1ccccc1,Potency,[1],inactive
same,Potency,[2],inactive
same,Potency,[3],inactive
same,Potency,[4],inactive
CCCCCCCCCC(CC)c1ccc(S(=O)(=O)O)cc1 (stereo not drawn),Potency,[5],inactive
same,Potency,[6],inactive
same,Potency,[2],inactive
same,Potency,[3],inactive
same,Potency,[4],inactive
Cc1c(N)nc([C@H](CC(N)=O)NC[C@@H](N)C(N)=O)nc1C(=O)N[C@H](C(=O)N[C@@H](C)[C@H](O)[C@@H](C)C(=O)N[C@@H](C(=O)NCCc1nc(-c2nc(C(=O)NCCC[S+](C)C)cs2)cs1)[C@@H](C)O)C(O[C@H]1O[C@H](CO)[C@H](O)[C@@H](O)[C@@H]1O[C@H]1O[C@H](CO)[C@@H](O)[C@H](OC(N)=O)[C@H]1O)c1cnc[nH]1 (stereo partly drawn),Potency,[1],0.418 µM (active)
same,Potency,[3],2.96 µM (active)
same,Potency,[4],inactive
C[N+](C)(C)CC(=O)O,Potency,[5],inactive
same,Potency,[6],inactive
same,Potency,[2],inactive
same,Potency,[3],inactive
same,outcome,[7],inactive
same,Potency,[8],inactive
same,Potency,[4],inactive
CCCCCC[C@H]1C(=O)O[C@H](C)[C@H](NC(=O)c2cccc(NC=O)c2O)C(=O)O[C@@H](C)[C@@H]1OC(=O)CC(C)C,Potency,[1],0.0833 µM (active)
same,Potency,[4],1.09 µM (active)
C#C[C@]1(O)C=C[C@@H]2[C@@H]3CCC4=CC(=O)CC[C@@H]4[C@H]3CC[C@@]21CC,Potency,[1],inactive
same,Potency,[3],inactive
same,Potency,[4],inactive
CN[C@@H]1C[C@@H](c2ccc(Cl)c(Cl)c2)c2ccccc21,Potency,[5],inactive
same,Potency,[6],inactive
same,Potency,[9],26.1 µM (active)
same,Potency,[10],0.757 µM (active)
same,Potency,[11],18.5 µM (active)
same,outcome,[7],inactive
same,Potency,[8],inactive
same,outcome,[12],inactive
